Read-out in assay [1]: sulfotransferase 2A1 (SULT2A1), SULT2A1 (gene 6822)
The assay is described as follows: LTEA_HepaRG_SULT2A1: Life Technologies and Expression Analysis (LTEA) Assay for sulfotransferase 2A1 (SULT2A1) using HepaRG (AID 2283531; active = hit-call score of the fitted dose curve at least 0.9, where 1 is the maximum; inactive = score below 0.9). Conditions: mRNA level, 48 h; actives raise or lower the signal. The method, boiled down:
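Cells were plated and cultured 48 h, switched to serum-free induction medium, then dosed in duplicate for 48 h (8 concentrations, max 100 uM). RNA was isolated and SULT2A1 expression measured by qRT-PCR; gain or loss of signal fitted relative to DMSO.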

Read-out in assay [2]: Transforming Growth Factor (TGFA), TGFA (gene 7039)
As to the kind of experiment: LTEA_HepaRG_TGFA: Life Technologies and Expression Analysis (LTEA) Assay for Transforming Growth Factor (TGFA) using HepaRG (AID 2283532; active = hit-call score of the fitted dose curve at least 0.9, where 1 is the maximum; inactive = score below 0.9). Conditions: mRNA level, 48 h; actives raise or lower the signal. A digest of the protocol:
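TGFA transcript quantified by qRT-PCR (Fluidigm arrays) against three housekeeping genes, after 48 hours chemical treatment of HepaRG cells. Top concentration 100 uM with half-log dilutions, 8 points, duplicates, 0.5% DMSO.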

Read-out in assay [3]: Transforming Growth Factor (TGFB1), TGFB1 (gene 7040)
As to the kind of experiment: LTEA_HepaRG_TGFB1: Life Technologies and Expression Analysis (LTEA) Assay for Transforming Growth Factor (TGFB1) Transporter using HepaRG (AID 2283533; active = hit-call score of the fitted dose curve at least 0.9, where 1 is the maximum; inactive = score below 0.9). Conditions: mRNA level, 48 h; actives raise or lower the signal. A digest of the protocol: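 Expression change of TGFB1 in human HepaRG cells is measured after a 48 h chemical exposure, up to 100 uM in 0.5% DMSO vehicle. Curves are fitted in both directions relative to the DMSO baseline.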

Read-out in the next assay: TIMP1, TIMP1 (gene 7076)
The assay is described as follows: LTEA_HepaRG_TIMP1: Life Technologies and Expression Analysis (LTEA) Assay for TIMP1 using HepaRG (AID 2283534; active = hit-call score of the fitted dose curve at least 0.9, where 1 is the maximum; inactive = score below 0.9;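 as to outcome: TaqMan qRT-PCR signal normalized to ACTB GAPDH and POLR2A housekeeping genes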). Conditions: mRNA level, 48 h; actives raise or lower the signal. The method, boiled down: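 We dosed human liver HepaRG cultures for 48 hours with up to 100 uM test chemical and measured TIMP1 expression by qRT-PCR. Activity in either direction is fitted relative to the 0.5% DMSO vehicle.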

Read-out in assay [4]: Thyroid Hormone Responsive (THRSP), THRSP (gene 7069)
The assay is described as follows: LTEA_HepaRG_THRSP: Life Technologies and Expression Analysis (LTEA) Assay for Thyroid Hormone Responsive (THRSP) using HepaRG (AID 2283536; active = hit-call score of the fitted dose curve at least 0.9, where 1 is the maximum; inactive = score below 0.9). Conditions: mRNA level, 48 h; actives raise or lower the signal. The method, boiled down: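 THRSP transcript quantified by Fluidigm qRT-PCR against three housekeeping genes after 48 h chemical exposure of HepaRG cells in serum-free induction medium; eight-point half-log series, top 100 uM, 0.5% DMSO vehicle, duplicate wells.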

Read-out in assay [5]: Cellular tumor antigen p53 (Homo sapiens) (UniProt P04637)
The assay is described as follows: LTEA_HepaRG_TP53: Life Technologies and Expression Analysis (LTEA) Assay for Tumor Protein P53 (TP53) using HepaRG (AID 2283537; active = hit-call score of the fitted dose curve at least 0.9, where 1 is the maximum; inactive = score below 0.9). Conditions: mRNA level, 48 h; actives raise or lower the signal. A digest of the protocol:
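Gain or loss of TP53 mRNA signal is scored relative to 0.5% DMSO after 48 h chemical treatment of HepaRG liver cells, tested in duplicate at eight half-log concentrations up to 100 uM.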

Read-out in assay [6]: UDP glucuronosyltransferase (UGT1A1), UGT1A1 (gene 54658)
The assay is described as follows: LTEA_HepaRG_UGT1A1: Life Technologies and Expression Analysis (LTEA) Assay for UDP glucuronosyltransferase (UGT1A1) using HepaRG (AID 2283538; active = hit-call score of the fitted dose curve at least 0.9, where 1 is the maximum; inactive = score below 0.9). Conditions: mRNA level, 48 h; actives raise or lower the signal. A digest of the protocol:
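Cells are plated, cultured 48 h, switched to serum-free induction medium, then dosed 48 h at eight concentrations (max 100 uM, 0.5% DMSO). RNA is isolated and UGT1A1 expression measured by qRT-PCR; changes versus DMSO are fitted in both directions.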

Read-out in assay [7]: UDP glucuronosyltransferase (UGT1A6), UGT1A6 (gene 54578)
The assay is described as follows: LTEA_HepaRG_UGT1A6: Life Technologies and Expression Analysis (LTEA) Assay for UDP glucuronosyltransferase (UGT1A6) using HepaRG (AID 2283539; active = hit-call score of the fitted dose curve at least 0.9, where 1 is the maximum; inactive = score below 0.9). Conditions: mRNA level, 48 h; actives raise or lower the signal. A digest of the protocol:
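Endpoint is UGT1A6 transcript induction or loss in a human liver cell line, quantified by TaqMan qRT-PCR 48 h after dosing. Concentrations ran from 100 uM downward in half-log steps in 0.5% DMSO; activity was fitted in both directions versus vehicle.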

Read-out in assay [8]: X-box binding protein 1 (XBP1), XBP1 (gene 7494)
As to the kind of experiment: LTEA_HepaRG_XBP1: Life Technologies and Expression Analysis (LTEA) Assay for X-box binding protein 1 (XBP1) using HepaRG (AID 2283540; active = hit-call score of the fitted dose curve at least 0.9, where 1 is the maximum; inactive = score below 0.9). Conditions: mRNA level, 48 h; actives raise or lower the signal. The method, boiled down: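 Human HepaRG monolayers receive test chemical for 48 h across an eight-point half-log series starting at 100 uM. XBP1 mRNA gain or loss is scored against DMSO by qRT-PCR.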

Assay [9] is described as follows: LTEA_HepaRG_LDH_cytotoxicity: Cytotoxicity Assessment in the Life Technologies and Expression Analysis (LTEA) Assay (AID 2283563).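 As to AC50: LDH activity released into spent culture medium as a marker of cell death.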 The method, boiled down: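 Human HepaRG hepatic cells are treated with test chemicals for 48 h at up to 100 uM in 0.5% DMSO. Cytotoxicity is scored from medium LDH against the vehicle control.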
A short description of assay [10]: ATG_XTT_Cytotoxicity: Cytotoxicity Assessment in the Attagene TRANS-FACTORIAL HepG2 Assay (AID 2283584). A digest of the protocol: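 Transfect HepG2 with GAL4-UAS reporter units, dose compound, incubate 24 h, then measure viable cell number by XTT. Fit concentration response against DMSO baseline.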
The target of assay [11] is Cellular tumor antigen p53 (Homo sapiens) (UniProt P04637). As to the kind of experiment: TOX21_p53_BLA_p2_ratio: Tox21 HCT-116 p53 Agonism Beta-lactamase Assay, Ratio, Phase 2 (AID 2283592). A digest of the protocol:
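Cleaved-to-uncleaved substrate ratio (460 vs 530 nm) measured in HCT116 cells with an inducible beta-lactamase reporter linked to p53 activity. Compounds incubated 16 h at 37C before 2 h room-temperature CCF4-AM loading.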

A short description of assay [12]: TOX21_p53_BLA_p4_viability: Viability Assessment in the Tox21 HCT-116 p53 Agonism Beta-lactamase Assay, Phase 4 (AID 2283597).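 Also: hits lower the luminescence signal meaning cytotoxicity.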 The method, boiled down: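 Viability is taken as cellular ATP: after 16 h compound exposure of HCT116 cells and a 2 h room-temperature CCF4-AM substrate step, CellTiter-Glo reagent is added and luminescence is measured 30 min later.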
Assay [13] can be described thus: TOX21_p53_BLA_p5_viability: Viability Assessment in the Tox21 HCT-116 p53 Agonism Beta-lactamase Assay, Phase 5 (AID 2283600). The method, boiled down:
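Viability is taken from cellular ATP content, measured by luciferase luminescence in the same wells after the beta-lactamase ratio read. Cells are seeded at 4000 per well and exposed to DMSO-dissolved compounds, diluted 217-fold, for 16 h.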

Assay [14] concerns the target Cellular tumor antigen p53 (Homo sapiens) (UniProt P04637). The assay is described as follows: TOX21_p53_BLA_p4_ratio: Tox21 HCT-116 p53 Agonism Beta-lactamase Assay, Ratio, Phase 4 (AID 2283601). A digest of the protocol: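 Signal is the blue/green (460nm/530nm) ratio of cleaved versus uncleaved CCF4-AM substrate, read after 2 h substrate loading. Cells were HCT116 carrying the p53-responsive beta-lactamase reporter, dosed 16 h at 37C, 5% CO2; CellTiter-Glo measured in parallel.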

Assay [15] in a line: Tanguay_ZF_120hpf_MORT_legacy: (Legacy) Oregon State University Tanguay Lab 120 Hour Post-fertilization zebrafish Assay for Mortality (AID 2283633).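 As to AC50: fitted as increase in binary mortality versus DMSO negative control.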 The method, boiled down: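 Mortality endpoint from a multiplexed whole-embryo zebrafish screen. Dechorionated wild-type embryos received compound at 6 hpf and remained under static exposure at 28C until 120 hpf, with death noted as a present/absent call.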

Assay [16] is described as follows: TOX21_p53_BLA_p2_viability: Viability Assessment in the Tox21 HCT-116 p53 Agonism Beta-lactamase Assay, Phase 2 (AID 2283591).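 Also: compound exposure lasted 16 h at 37 °C; actives lower the ATP signal meaning cytotoxicity.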 The method, boiled down: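 Cytotoxicity readout: CellTiter-Glo ATP luminescence, 30 min at room temperature, after the beta-lactamase read. Cells were HCT116 exposed 16 h at 37C to compounds pin-transferred at 217-fold dilution from DMSO stocks.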

Assay [17] in a line: TOX21_p53_BLA_p3_viability: Viability Assessment in the Tox21 HCT-116 p53 Agonism Beta-lactamase Assay, Phase 3 (AID 2283593).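 Also: cells exposed to compound for 16 h before reading.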 A digest of the protocol:
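Cellular ATP was quantified by CellTiter-Glo luminescence, read after 30 min at room temperature. Beforehand, HCT116 cells (4000/well) received compound 5 h post-seeding, 217-fold diluted from DMSO, then incubated 16 h at 37C.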

The target in assay [18] is Cellular tumor antigen p53 (Homo sapiens) (UniProt P04637). The assay is described as follows: TOX21_p53_BLA_p3_ratio: Tox21 HCT-116 p53 Agonism Beta-lactamase Assay, Ratio, Phase 3 (AID 2283596). The method, boiled down: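 Cells were seeded at 4000/well, rested 5 h at 37C, then dosed with DMSO compound solutions (217-fold dilution) for 16 h. CCF4-AM substrate was loaded for 2 h at room temperature, and the 460/530 nm emission ratio was fitted for gain of signal versus DMSO.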

The target is the same in assay [19]. The assay is described as follows: TOX21_p53_BLA_p5_ratio: Tox21 HCT-116 p53 Agonism Beta-lactamase Assay, Ratio, Phase 5 (AID 2283599). The method, boiled down: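 Beta-lactamase reporter ratio (blue 460 nm over green 530 nm, 405 nm excitation) after 2 h CCF4-AM loading, in HCT-116 cells exposed 16 h at 37 C to compounds pinned at 217-fold dilution. Increases relative to DMSO baseline scored.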

Several values for one entry are separate records, joined by “and”; a condition that tells them apart may be missing. Identical values can stand only once. Inconclusive results are not listed. Activity calls are given as the source filed them. The calls were made as follows, unless noted: active = hit-call score of the fitted dose curve at least 0.9, where 1 is the maximum; inconclusive = response in the unintended direction; inactive = score below 0.9.

Sequence of Cellular tumor antigen p53 (Homo sapiens) (P04637 whole entry, looked up): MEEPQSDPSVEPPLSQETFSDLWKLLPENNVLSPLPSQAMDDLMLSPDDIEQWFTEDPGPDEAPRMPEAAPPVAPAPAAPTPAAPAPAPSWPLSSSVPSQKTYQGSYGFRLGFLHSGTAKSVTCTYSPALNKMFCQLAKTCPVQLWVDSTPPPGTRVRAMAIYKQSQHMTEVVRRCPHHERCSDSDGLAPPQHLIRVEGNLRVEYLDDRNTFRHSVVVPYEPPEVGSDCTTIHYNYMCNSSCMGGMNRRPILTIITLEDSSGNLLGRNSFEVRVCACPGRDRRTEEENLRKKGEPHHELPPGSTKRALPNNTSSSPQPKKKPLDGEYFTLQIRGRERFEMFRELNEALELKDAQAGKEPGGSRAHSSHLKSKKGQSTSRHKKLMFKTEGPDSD

For the molecule `ClC1(Cl)C2(Cl)C3(Cl)C4(Cl)C(Cl)(Cl)C5(Cl)C3(Cl)C1(Cl)C5(Cl)C24Cl` (centres undefined), the outcome in [1] is “inactive”; in assay [2], “inactive”; in assay [3], “inactive”; with TIMP1, TIMP1 (gene 7076) it was “inactive”; in assay [4], “inactive”; in [5], “inactive”. Besides, the molecule was classed as inactive in [6], in [7], in assay [8], in assay [9], in assay [10] and in assay [11]. For the same molecule, the molecule was classed as inactive in assay [12], in assay [13], in [14] and in assay [15].
For orientation: AC50 means the concentration giving half of the maximal activity seen. For the molecule `CC12CC1(C)C(=O)N(c1cc(Cl)cc(Cl)c1)C2=O` (centres undefined), the outcome is “inactive” in assay [2]; “inactive” in assay [3]; “inactive” with TIMP1, TIMP1 (gene 7076); “inactive” in [4]; “inactive” in assay [5]; “inactive” in [7]. In addition, the result in assay [8], in assay [9], in [10], in [16], in [11] and in [17] was inactive. Moreover, the outcome in assay [18], in [12], in assay [19], in assay [14] and in [15] was inactive. In addition, the half-maximal activity concentration (AC50) in [6] was 10.5 µM (active).
Regarding `CN(CCCC(=O)c1cccnc1)N=O`, the outcome in [10] was inactive.
The same measure, in the same setting: then `NC(=S)Nc1ccccc1`, with “inactive”.
Consider `O=C(Nc1ccc2[nH]ccc2c1)c1cc2cc(F)ccc2n1Cc1cccc(F)c1`, for which the half-maximal activity concentration (AC50) in assay [1] was 31.8 µM (active); in assay [2], 29.3 µM (active); in the assay with TIMP1, TIMP1 (gene 7076), 81.9 µM (active); in [4] it was 28.3 µM (active); in assay [5], 12.4 µM (active); in [6] it was 50 µM (active). Moreover, the AC50 is 30.2 µM (active) in [7]; 38.3 µM (active) in assay [9]; 59.4 µM (active) in assay [11]; 86.7 µM (active) in [18]; 46.1 µM (active) in assay [12]; 83.2 µM (active) in assay [19]. For the same molecule, the AC50 in assay [14] was 42.2 µM (active). Moreover, the molecule was called inactive in [3], in assay [8], in assay [17], in [13] and in assay [15].
Consider `CCC(C)(C)c1ccc(O)c(C(C)(C)CC)c1`, for which the outcome in [1] is “inactive”; in [2] it was “inactive”; in assay [3], “inactive”; with TIMP1, TIMP1 (gene 7076), “inactive”; in assay [4] it was “inactive”; in assay [5] it was “inactive”. The result in assay [6], in assay [7], in assay [8], in assay [9], in assay [10] and in assay [15] was inactive. The AC50 in assay [16] was 46.1 µM (active) and 45.7 µM (active); in assay [11], 72.7 µM (active) and 66.4 µM (active); in assay [17], 52.9 µM (active) and 64 µM (active); in [18], 79.3 µM (active) and 85.5 µM (active); in [12], 23 µM (active) and 53.5 µM (active); in [19], 22.9 µM (active) and 70.8 µM (active). Also, the concentration at half-maximal activity (AC50) was 22.2 µM (active) and 45.7 µM (active) in assay [13]; 54.3 µM (active) in [14].
Turning to `Oc1cccc2cccnc12`, the outcome in [1] was “inactive”; in assay [2] it was “inactive”; in [3], “inactive”; with TIMP1, TIMP1 (gene 7076), “inactive”; in assay [4], “inactive”; in assay [5], “inactive”. For the same molecule, the call in assay [6], in assay [7], in assay [8], in assay [9], in assay [10] and in [16] was inactive. Moreover, the molecule was called inactive in assay [17] and in [12]. Also, the concentration at half-maximal activity (AC50) in assay [15] was 27.2 µM (active).
